Screening results: PubChem BioAssay, National Center for Advancing Translational Sciences (NCATS)
This is a sample that favours compounds with a hit; in the whole collection about 10% have one here.
Six1-Eya2 blk: Six1/Eya2 interaction inhibition | Q15475+O00167 | AlphaScreen GST-Six1/His-Eya2 binding, biochemical; active compounds read low | activity change, % (concentration not given with the values) | 360,000 tested, 0.56% active; in the data active = activity change below about -65%; inconclusive = mostly about -30% to -63%; note: % is set by controls: 0 for no effect and ±100 for the full control effect
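Six1/Eya2 binding was read as AlphaScreen signal after compounds were pinned into GST-Six1 plus His-tagged Eya2 (5X stock 250/500 nM) in pH 8.0 Tris/NaCl/TCEP buffer, beads added, then incubated 1 h, 37 C, dark.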
CtBP-E1A inh: inhibitors of CtBP/E1A interaction; AlphaScreen GST-E1A/His-CtBP binding, 1536-well; active compounds read low; 340,000 tested, 0.49% active; activity change, % (no concentration beside the values); in the data active = activity change below about -65%; inconclusive = mostly about -30% to -63%; note: % is set by controls: 0 for no effect and ±100 for the full control effect
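GST-E1A and His-tagged CtBP (125 nM each as 5X stock) were preincubated with pin-transferred compound for 2 h at 37 °C in the dark, then glutathione donor and nickel acceptor beads were added for 1 h before AlphaScreen reading.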
HP1b binding inh: inhibitors of HP1-beta chromodomain binding to methylated histone tails; AID 540317; Potency, µM (highest dose often 114 µM), inactives show at the highest dose activity change, negative = inhibition, usual class: inhibitors; AlphaScreen HP1-beta / biotin-H3K9me3 peptide binding; 390,000 tested, 0.56% active; P83916; note: potency is the fitted concentration of half-maximal effect; nearly all actives have a fitted effect of over 70% in size
Target sequence (P83916 whole entry, looked up): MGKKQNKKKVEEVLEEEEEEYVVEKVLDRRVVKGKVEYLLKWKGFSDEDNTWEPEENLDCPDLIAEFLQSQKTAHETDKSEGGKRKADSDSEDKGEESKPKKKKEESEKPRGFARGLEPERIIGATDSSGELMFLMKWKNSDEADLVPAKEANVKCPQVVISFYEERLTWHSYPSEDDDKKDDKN
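Compound inhibition of the preformed complex between 50 nM HP1-beta and 50 nM biotinylated H3K9me3 peptide was read by AlphaScreen. Buffer was PBS pH 7.4 with 0.01% Tween-20. Incubations ran 30 min at room temperature, with 10 ug/mL donor/acceptor beads.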
BAZ2B inh: inhibitors of human BAZ2B bromodomain; 360,000 tested, 4.4% active; Potency, µM (top dose mostly 114 µM), for inactives: at the highest dose activity change, negative = inhibition, actives largely listed as inhibitors; Q9UIF8; AlphaScreen BAZ2B-H3K14Ac peptide displacement; note: potency is the fitted concentration of half-maximal effect; % is set by controls: 0 for no effect and ±100 for the full control effect; nearly all actives have a fitted effect of over 60% in size
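AlphaScreen displacement: compounds (up to 110uM) incubated 30 min at room temperature with a preformed 50 nM BAZ2B/50 nM biotinylated H3K14Ac peptide complex in PBS pH 7.4 with Tween-20. Donor and acceptor beads at 10 ug/mL final added, 20 min light-protected before reading.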
G9a inh: blocks human histone lysine methyltransferase G9a; G9a H3K9 monomethylation, AlphaScreen, 2 h; 350,000 tested, 8.8% active; Q96KQ7; Potency, µM (titrated, usually from 102 µM), without a hit: at the highest dose activity, negative = inhibition, actives largely listed as inhibitors; AID 504332; note: potency is the fitted concentration of half-maximal effect; % is set by controls: 0 for no effect and ±100 for the full control effect; nearly all actives have a fitted effect of over 75% in size
Target sequence (Q96KQ7 913-1193 limits assumed): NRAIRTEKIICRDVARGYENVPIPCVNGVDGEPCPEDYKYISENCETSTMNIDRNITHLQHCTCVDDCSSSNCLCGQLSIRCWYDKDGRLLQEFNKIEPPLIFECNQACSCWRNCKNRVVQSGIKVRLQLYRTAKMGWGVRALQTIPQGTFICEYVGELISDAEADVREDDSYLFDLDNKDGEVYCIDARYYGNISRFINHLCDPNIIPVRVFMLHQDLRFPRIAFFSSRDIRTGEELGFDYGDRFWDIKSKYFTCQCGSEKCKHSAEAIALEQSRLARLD
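Signal arises when biotinylated H3K9 peptide, once monomethylated, bridges streptavidin donor and antibody-captured acceptor beads. Enzyme at 20 nM was preincubated 15 min with test compounds; peptide 500 nM and SAM 20 uM then reacted for 2 h.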
JMJD2A Tudor: inhibitors of human JMJD2A Tudor domain. AlphaScreen JMJD2A-Tudor / H3K4me3 peptide binding. Potency, µM (top dose mostly 114 µM), without a hit: at the top dose activity change, negative = inhibition, most hits filed as inhibitors. 390,000 tested, 4.4% active; note: potency is the fitted concentration of half-maximal effect; % is set by controls: 0 for no effect and ±100 for the full control effect; nearly all actives have a fitted effect of over 50% in size
Numbers without * were called inactive; u = inconclusive; x = no result given; ! = not active in a repeat; [ ] = remark or other dose. Unless noted, calls come from the whole dose curve; as a rule, active = well fitted inhibition curve with a large enough effect; inconclusive = small, poorly fitted or top-dose-only effect; inactive = no such curve, though single readings can be large or run the other way.

SMILES	Six1-Eya2 blk	CtBP-E1A inh	HP1b binding inh	BAZ2B inh	G9a inh	JMJD2A Tudor
COc1ccc(N/C(=C(/C(Cl)=C(Cl)Cl)[N+](=O)[O-])n2nnc3ccccc32)cc1	x	x	x	50µM*	11µM*	x
C/C(CC(=O)Nc1cc(C)ccn1)=N\NC(=O)C(=O)NC(C)C	6	-13	19%	u	-48%	u
CCCCN(CCCNC(=O)c1ccc2c(c1)NC(=O)CN2C)c1ccccc1	-14	-6	x	x	x	x
O=C(CC(c1ccc(F)cc1)c1ccco1)Nc1nccs1 (stereo unspecified)	-11	0	-18%	u	28µM*	-34%
COC(=O)c1ccc(NC2CC(=O)N(c3ccccc3C)C2=O)cc1 (stereo unspecified)	-1	1	46%	-16%	u	-15%
O=[N+]([O-])c1cc(S(=O)(=O)C(F)(F)F)ccc1N1CCN(c2ccccc2)CC1	u	8	u	8.9µM*	20µM*	u
C/C(CC(=O)Nc1cc(C)ccn1)=N\NC(=O)c1cccc(C)c1	17	-19	18%	89µM*	103%[59 µM]	-12%
Cc1ccc(C2C(C#N)=C(N)SC(N)=C2C#N)cc1	-2	-14	8%	-7%	45µM*	u
Cc1cccc(C)c1OCCCN1CCCC1	-5	1	u	50µM*	10µM*	2.5µM*
CC(=O)Nc1ccc(N=NN2CCOCC2)cc1	4	2	u	-20%	8.9µM*	-12%
CCC(=O)N1CCC1(C)C(=O)Nc1ccc(OC(F)F)cc1 (stereo unspecified)	-1	5	x	x	x	x
O=C(NCc1cccnc1)C1CCC(CNS(=O)(=O)c2cccc3nsnc23)CC1 (stereo unspecified)	1	5	34%	4%	x	1%
CC(C)C[C@@H](CN)NC(=O)c1nc[nH]c1C(=O)N[C@@H](Cc1ccccc1)C(=O)CNC[C@H](C)NC(=O)c1nc[nH]c1C(=O)N[C@@H](CC(C)C)C(=O)O	-19	-12	49%	x	x	56µM*
CSCCC(NC(=O)c1ccc(Cl)cc1)C(=O)OCC(=O)NCc1ccco1 (stereo unspecified)	-11	3	16%	-29%	u	-7%
Cc1cccc(C)c1OCCN1CCCC1	0	0	u	u	25µM*	25µM*
C/C(=N\OCc1nc2ccccc2c(=O)n1/N=C/c1cc([N+](=O)[O-])ccc1O)c1ccccc1	u	-8	-5%	-38%	40µM*	-29%
CCOCCOC(=O)c1cccc(NC(=O)OCC)c1	6	-2	24%	-3%	6%	0%
O=C(NC(=S)Nc1ccc(F)c([N+](=O)[O-])c1)c1ccccc1F	-8	3	25%	-34%	45µM*	-9%
O=C(/C=C/c1ccco1)NC(=S)Nc1ccc(N2CCCC2)cc1	u	-21	35µM*	10µM*	u	u
CCOc1ccccc1NC(=O)CN1C(=O)COc2ccc(S(=O)(=O)N3CCCCCC3)cc21	x	x	29%	-25%	-3%[59 µM]	-8%
O=C(Nc1cccnc1)c1cc(-c2ccc(Cl)c(Cl)c2)on1	33	2	16%	0%	7%	-9%
C/C=C1\COC(C(=O)NCc2cccc(OC)c2OC)(C(F)(F)F)C=C1C=C(C)C (stereo unspecified)	x	x	25%	x	x	-4%
Cc1nn(C2CCS(=O)(=O)C2)c(C)c1CN(C)C(=O)c1cccc(Cl)c1 (stereo unspecified)	4	-11	27%	3%	9%[12.7 µM]	-5%
COc1ccc(NC(=O)CCn2cccn2)cc1OC	x	x	34%	1%	9%[59 µM]	-16%
COc1ccc2c(=O)c3c(=O)n(Cc4ccco4)c(-c4ccc(C)cc4)nc3oc2c1	-22	-2	9%	u	u	89µM*
SMILES	Six1-Eya2 blk	CtBP-E1A inh	HP1b binding inh	BAZ2B inh	G9a inh	JMJD2A Tudor
Cc1ccc2cc(C(=O)O)c(C)nc2c1	-2	1	33%	u	50µM*	-7%
Cc1cccc(C)c1N(CC(=O)Nc1cc(Cl)ccc1Oc1ccccc1)S(C)(=O)=O	-7	4	28%	11%	13µM*	-12%
O=C(Nc1ccc(Oc2ccccc2)nc1)[C@H]1O[C@@H](n2ccc(=O)[nH]c2=O)[C@H](O)[C@@H]1O	0	0	x	x	x	x
CCCCn1cc2c(c1-c1ccc(Cl)cc1)c(=O)n(C)c(=O)n2C	x	x	6%	u	u	-20%
CC1=NN(c2cccc(C(=O)O)c2)C(=O)/C1=C\C=C\c1ccco1	u	3	13µM*	10µM*	7.9µM*	8.9µM*
O=C(CN1CCOCC1)NNC(=O)c1ccc([N+](=O)[O-])cc1	4	x	6%[57 µM]	-19%	50µM*	4%
CCOC(=O)C1(C)CCCN(C(=O)c2cc(C#N)cs2)C1 (stereo unspecified)	28	40	x	x	x	x
Cc1ccc(CN(Cc2ccccc2)C(=S)NCC(=O)NCc2cccnc2)o1	-7	2	1%	-25%	28µM*	u
O=C(c1ccc(S(=O)(=O)N2CCCCCC2)cc1)N1CCN(c2ccccc2)CC1	7	18	-11%	-10%	6%	79µM*
CC(=O)C1=C(O)C(=O)N(c2ccc(O)cc2)C1c1cccc([N+](=O)[O-])c1 (stereo unspecified)	5	x	22%	4%	50µM*	-7%
O=C(Nc1ccc(Oc2ccc(Cl)cc2)cc1)c1ncn[nH]1	-10	-22	29%	-2%	46%[59 µM]	-9%
Cc1cc2c(s1)c1cnn(Cc3c(Cl)cccc3Br)c(=O)c1n2C	x	x	x	x	x	-5%
Cc1ccc(NS(=O)(=O)c2ccc(N/N=C/c3ccncc3)c([N+](=O)[O-])c2)c(C)c1	0	2	43%	-9%	-4%	-14%[57.1 µM]
N=C1/C(=C/c2ccc(OC(=O)c3ccco3)cc2)C(=O)N=C2SC=CN12	u	-1	28%	-36%	-33%	-2%
COc1ccc(-n2c(SC)nc(O)c(Cc3ccccc3)c2=O)cc1	0	-4	11%	-9%	40µM*	-13%
O=c1[nH]c2cc([N+](=O)[O-])c(NCCO)c([N+](=O)[O-])c2[nH]1	-15	-13	0%	-35%	u	-3%
Cc1ccc(OCC(=O)N2N=C(c3ccncc3)CC2(O)C(F)(F)F)cc1C (stereo unspecified)	-3	x	51%	-12%	33%	-24%
CN(C)c1ccc(-n2cccc2/C=C/[N+](=O)[O-])cc1	1	-21	45µM*	16µM*	22µM*	25µM*
COc1cccc2cc(C(=O)N(Cc3cccs3)Cc3cccs3)c(=O)oc12	x	x	21%	x	x	-2%
O=C1Nc2ccccc2Oc2cc(Oc3cccc(Cl)c3)ccc21	x	x	4%	-30%	5%[59 µM]	-13%
COc1cc(F)c(S(=O)(=O)N2CCN(S(=O)(=O)c3cccc(N)c3)CC2)c(F)c1	x	x	x	x	x	-1%
Cc1nnc(-c2cccc(Br)c2)c2cn(-c3cccc(Br)c3)nc12	-25	-11	23%	56µM*	u	u
CC(C)(C)NC[C@H](O)COc1cccc2c1CCC(=O)N2	x	x	x	x	23%[21.5 µM]	x
